Source: PubChem BioAssay
Shown are actives, neighbours in structure and some others; about 1.6% of the full set was active somewhere.
KCNQ2 pot: enhances the rat KCNQ2 potassium channel | AID 2239 | actives 0.54% (n = 310,000) | CHO-K1 KCNQ2, FluxOR thallium flux fluorescence; hits give high values | B-score at 10 µM | O88943;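 active = fluorescence ratio B-score at least 3 SD of library B-scores, with initial fluorescence B-score within 3 of them, cut at about 5.3 in these data; same plate scores as AID 2156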;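 note: B-score of peak minus minimum over baseline fluorescence ratio after K+ and Tl+ stimulus; positive B-score means potentiation of KCNQ2 with more thallium influx and brighter signal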
KCNQ2 block: blocks the rat KCNQ2 potassium channel. CHO-K1 KCNQ2, FluxOR thallium flux, 20 min; hits give low values. B-score at 10 µM. actives 1.1% (n = 310,000);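 active = fluorescence ratio B-score at most minus 3 library SDs, with starting brightness B-score within 2 library SDs, cut at about -5.5 in these data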
Kir21 conf inh: confirmation of mouse Kir2.1 potassium channel inhibitors; shares compounds with KCNQ2 pot; Kir2.1-expressing cells, FluxOR thallium flux fluorescence; hits give low values; Tl flux remaining, % of negative control (hits give low values), % at 10 µM; actives 41% (n = 2,300);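 active = Primary-screen hit whose thallium flux fell at least 3 control SD below untreated wells in both duplicates, with normal baseline fluorescence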
HEK293 Tl flux: alters thallium flux in parental HEK293 cells, Kir2.1 counter-screen | actives 19% (n = 2,300) | FluxOR thallium flux fluorescence; 0% = unstimulated blank wells | FluxOR signal as % of negative control (100 = no effect), % at 10 µM | shares compounds with KCNQ2 pot | AID 2105;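 active = dye signal at least 3 control SD above or below untreated wells in both duplicates, raw fluorescence within 3, either direction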;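 note: percent is based on the flux ratio of peak minus minimum fluorescence over baseline F0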
CHO-K1 Tl ctr: alters thallium flux in parental CHO-K1 cells, KCNQ2 counter-screen. activity increase over 3SD of controls, % at 10 µM. FluxOR thallium flux fluorescence; zero = vehicle mean+3SD, 100% = vehicle-minus-blank window. actives 43% (n = 1,200). shares compounds with KCNQ2 pot;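 active = signal rise of at least 3 SD above the untreated control mean, in both duplicate wells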;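 note: counter screen of KCNQ2 potentiator hits so any rise reflects channel-independent effects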
KCNQ1 pot spec: tests whether KCNQ2 potentiators also act on human KCNQ1 | CHO KCNQ1 stable, FluxOR thallium flux fluorescence; beyond 3SD, as % of vehicle-control signal | activation over 3SD threshold, % at 10 µM | actives 28% (n = 1,200) | AID 2283 | shares compounds with KCNQ2 pot;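 active = fluorescence ratio rise of at least 3 SD of vehicle wells above their mean, in both replicate wells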
Target sequence (P51787 whole entry, looked up): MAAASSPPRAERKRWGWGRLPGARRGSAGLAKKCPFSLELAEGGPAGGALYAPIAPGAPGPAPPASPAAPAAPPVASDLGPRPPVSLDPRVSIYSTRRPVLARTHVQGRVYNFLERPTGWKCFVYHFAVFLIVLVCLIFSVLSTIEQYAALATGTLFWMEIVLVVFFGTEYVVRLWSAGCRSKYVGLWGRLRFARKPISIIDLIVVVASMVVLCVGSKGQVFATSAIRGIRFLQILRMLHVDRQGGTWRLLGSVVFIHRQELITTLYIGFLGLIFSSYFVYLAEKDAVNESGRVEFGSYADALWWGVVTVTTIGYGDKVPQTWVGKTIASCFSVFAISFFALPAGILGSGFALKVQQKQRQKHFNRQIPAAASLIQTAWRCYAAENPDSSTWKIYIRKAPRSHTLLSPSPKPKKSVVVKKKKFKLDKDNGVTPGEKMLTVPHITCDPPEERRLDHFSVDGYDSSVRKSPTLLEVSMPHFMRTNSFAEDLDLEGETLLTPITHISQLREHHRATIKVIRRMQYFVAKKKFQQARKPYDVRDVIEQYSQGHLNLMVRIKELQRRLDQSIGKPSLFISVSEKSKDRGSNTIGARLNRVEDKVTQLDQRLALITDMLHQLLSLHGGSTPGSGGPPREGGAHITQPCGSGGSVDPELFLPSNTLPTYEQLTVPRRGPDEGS
KCNQ2 pot conf: rat KCNQ2 channel potentiator confirmation. potentiation, less the hit threshold, % at 10 µM. shares compounds with KCNQ2 pot. actives 68% (n = 1,200). CHO-KCNQ2 cells, FluxOR thallium flux fluorescence;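 active = fluorescence ratio rising 3 SD or more over the vehicle control mean in both replicates, plus primary screen hit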;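 note: peak minus minimum thallium fluorescence divided by baseline after K/Tl stimulus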
Kir21 spec: mouse Kir2.1 off-target activity of KCNQ2 potentiators; shares compounds with KCNQ2 pot; HEK293 Kir2.1, FluxOR thallium flux fluorescence; activity over 3SD threshold, % at 10 µM; actives 2% (n = 1,200);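 active = fluorescence ratio rise of at least 3 SD above the vehicle-control mean, seen in both replicates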
KCNQ2 W236L pot: rat KCNQ2 W236L mutant potentiation by KCNQ2 potentiators; actives 10% (n = 940); CHO KCNQ2-W236L, automated patch clamp current; shares compounds with KCNQ2 pot; current increase over 3SD of negative controls (%), hits give high values, % at 25 µM;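 active = current increase at least 3 SD of the untreated controls above them in both duplicate recordings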
Of the large screens only hits and unclear results are named; the others gave an inactive call (follow-up assays come after a bar, where shown).

O=C(N/N=C/c1ccccn1)c1cc(-c2ccccc2)nc2ccccc12	KCNQ2 pot 11 | Kir21 conf inh inactive | HEK293 Tl flux inactive | CHO-K1 Tl ctr 222 | KCNQ1 pot spec 81 | KCNQ2 pot conf 13 | Kir21 spec inactive | KCNQ2 W236L pot inactive
Cn1ccs/c1=N\C(=O)Nc1cccc(C(F)(F)F)c1	none
COc1ccc(NC(=O)CN(C)C(=O)Cn2c(=O)oc3ccccc32)cc1	none (no result: KCNQ2 pot)
CC(C)(C)c1ccc(Oc2ccc(N)cn2)cc1	KCNQ2 pot 12 | Kir21 conf inh inactive | HEK293 Tl flux 68% | CHO-K1 Tl ctr 65 | KCNQ1 pot spec inactive | KCNQ2 pot conf 73 | Kir21 spec inactive | KCNQ2 W236L pot inactive
CCOC(=O)c1c(-c2ccccc2)csc1NC(=S)NC	KCNQ2 pot 7.8 | Kir21 conf inh inactive | HEK293 Tl flux 219.5% | CHO-K1 Tl ctr inactive | KCNQ1 pot spec inactive | KCNQ2 pot conf 7.3 | Kir21 spec inactive | KCNQ2 W236L pot inactive
CCOc1cc(C2C3=C(CC(C)(C)CC3=O)N(C)C3=C2C(=O)CC(C)(C)C3)ccc1O	none
COc1ccc(C[C@H]2CN3C(=NC[C@@H]3Cc3ccc(O)cc3)N2CCNC(=O)c2ccc(C)c(Br)c2)cc1	none (no result: KCNQ2 pot)
O=C(N/C(=C\c1cccc([N+](=O)[O-])c1)C(=O)N1CCOCC1)c1ccco1	none (no result: KCNQ2 pot)
O=C(Nc1ccc(Oc2cccc3ccccc23)cc1)c1ccco1	KCNQ2 pot 6.4 | Kir21 conf inh inactive | HEK293 Tl flux inactive | CHO-K1 Tl ctr inactive | KCNQ1 pot spec inactive | KCNQ2 pot conf inactive | Kir21 spec inactive | KCNQ2 W236L pot inactive
Fc1ccccc1CNCCC(Cc1ccccc1)c1ccc2c(c1)OCO2 (centres undefined)	none (no result: KCNQ2 pot) | Kir21 conf inh 40% | HEK293 Tl flux 77%
CC(C)(C)OC(=O)NCCc1nnc(SCc2ccc(Cl)cc2Cl)o1	KCNQ2 block -5.88 | Kir21 conf inh 33.5% | HEK293 Tl flux inactive
Cc1cc(C)c(S(=O)(=O)Nc2ccc(O)cc2)cc1C	KCNQ2 pot 10 | CHO-K1 Tl ctr inactive | KCNQ1 pot spec 1.5 | KCNQ2 pot conf 40 | Kir21 spec inactive | KCNQ2 W236L pot inactive
Cc1ccc(SCC(=O)Nc2ccccc2N2CCOCC2)cc1	none (no result: KCNQ2 pot) | Kir21 conf inh 48% | HEK293 Tl flux inactive
Cc1cccc(N2CCN(C(=O)CCCCCn3c(=S)[nH]c4ccc(N5CCOCC5)cc4c3=O)CC2)c1C	none (no result: KCNQ2 pot)
Clc1cccc(Cl)c1COn1nnc2ccccc21	none (no result: KCNQ2 pot)
O=C(c1ccc2c(c1)OCCCO2)N1CCCCC1	none
Cc1cn(-c2cc(NC(=O)c3ccc(C)c(NC(=O)c4cccc(-c5cn[nH]c(=O)c5)c4)c3)cc(C(F)(F)F)c2)cn1	none
O=C(Cc1cccc(F)c1)Nc1ccc2c(c1)CCC2	KCNQ2 pot 5.5 | Kir21 conf inh inactive | HEK293 Tl flux inactive | CHO-K1 Tl ctr 3.6 | KCNQ1 pot spec inactive | KCNQ2 pot conf 21 | Kir21 spec inactive | KCNQ2 W236L pot inactive
COc1ccc(COCC(O)CN(Cc2ccco2)Cc2ccccc2O)cc1 (centres undefined)	none (no result: KCNQ2 pot)
O=C(c1c[nH]c(C(=O)C(Cl)(Cl)Cl)c1)c1ccc(F)cc1F	none (no result: KCNQ2 pot)
O=[N+]([O-])c1ccc(Cl)c(/C=N/N2CCN(Cc3ccccc3)CC2)c1	none (no result: KCNQ2 pot)
CC1CCCCN1C(=O)COC(=O)c1cccc(NS(=O)(=O)c2ccccc2)c1 (centres undefined)	none
CCn1c(=O)n(CC)c2cc(N3CCCC3)c(NC(=O)c3cccc(Cl)c3)cc21	none (no result: KCNQ2 pot)
Cc1ccc(N(Cc2ccccc2)C(=O)c2cccc(S(=O)(=O)N3CC(C)OC(C)C3)c2)cc1 (centres undefined)	none
CC(C)[C@H](NC(=O)c1cccc(CN(Cc2ccccc2)C(=O)c2ccccc2)c1)C(=O)O	none (no result: KCNQ2 pot)
O=C(NC(=S)N1CCN(Cc2ccccc2)CC1)c1ccco1	none (no result: KCNQ2 pot)
Cc1ccc(Sc2nc(C)c([N+](=O)[O-])c(C)c2C#N)cc1	none (no result: KCNQ2 pot)
Cc1cc(C)c(COc2ccc(/C=N/n3c(C)n[nH]c3=S)cc2)c(C)c1	none (no result: KCNQ2 pot)
COc1ccc(-c2nc3ccccc3n2Cc2ccccc2)cc1	none (no result: KCNQ2 pot)
O=C(CSc1nnc(-c2ccc(O)cc2)n1Cc1ccco1)c1cccs1	none
NC(=O)CSc1nnc(COc2cccc3ccccc23)o1	none
COc1ccccc1CNCc1cc(Br)ccc1OC	none
CCCCCCCCCCOC(=O)Cn1c(COc2ccc(Cl)cc2)[n+](C)c2ccccc21	none (no result: KCNQ2 pot)
N#Cc1c(C(F)(F)F)cc(-c2ccc(Cl)cc2)[nH]c1=O	KCNQ2 pot 6.5 | Kir21 conf inh inactive | HEK293 Tl flux inactive | CHO-K1 Tl ctr 0.0 | KCNQ1 pot spec inactive | KCNQ2 pot conf 11 | Kir21 spec inactive | KCNQ2 W236L pot inactive
COC(=O)c1cn(CCOc2ccccc2)c2ccccc12	none (no result: KCNQ2 pot)
CCCc1cc(=O)oc2c3c(cc(OCC(=O)NCCN4CCOCC4)c12)OC(C)(C)CC3	none (no result: KCNQ2 pot)
O=C(c1ccc(S(=O)(=O)Nc2ccccc2)cc1)N1CCCCCCC1	none
COc1cc(CNCCCN2CCOCC2)cc(Br)c1OCc1ccc(Cl)cc1	none (no result: KCNQ2 pot) | Kir21 conf inh 33% | HEK293 Tl flux inactive
COCCCNC(=O)C1=CCN(S(=O)(=O)c2ccc(OC)cc2)CC1	none (no result: KCNQ2 pot)
CCn1c(CN2CCOCC2)nnc1SCC(=O)Nc1ccc(C(C)=O)cc1	none (no result: KCNQ2 pot)
C=CCOc1c(CNc2ccc(S(N)(=O)=O)cc2)cccc1OC	none
COc1ccc(CNCC(O)(c2ccccc2)c2ccccc2)cc1	none (no result: KCNQ2 pot) | Kir21 conf inh 55.5% | HEK293 Tl flux inactive
COC(=O)Cc1ccc(NC(=S)N2CCCC(CO)C2)cc1 (centres undefined)	none
O=C1CC2(CCN(C(=O)c3ccc(Br)cc3)CC2)Oc2ccccc21	none (no result: KCNQ2 pot)
O=[N+]([O-])c1c(Nc2ccc(O)cc2)cc(Cl)c2nonc12	KCNQ2 block -10.2 | Kir21 conf inh 66.5% | HEK293 Tl flux inactive
CC1CCN(S(=O)(=O)CCNC(=O)c2ccc3c(c2)OCO3)CC1	none
COc1ccc(CNC/C=C/c2ccccc2)cc1	none | Kir21 conf inh 18% | HEK293 Tl flux inactive
CCn1c(SCc2ccccc2Cl)nc2nc3c(cc2c1=O)CCCC3	none (no result: KCNQ2 pot)
Cc1nn(-c2ccccc2)c(Cl)c1/C=N/NC(=O)c1ccncc1	none
COCCCNCCCOc1ccc(Cl)cc1Br	none (no result: KCNQ2 pot)
CN1c2ccccc2C(C)(C)C12C=Nc1c(cc(N3CCOCC3)c3ccccc13)O2 (centres undefined)	none (no result: KCNQ2 pot)
